From PubChem BioAssay (EPA / NIEHS)
Active and inactive are the calls of the source. Rule for the calls: active = hit-call score of the fitted dose curve at least 0.9, where 1 is the maximum; inactive = score below 0.9.

Columns and labels:
Settings in all cases: mRNA level, 48 h; actives raise or lower the signal
[1] = read-out: Lipase C (LIPC), LIPC (gene 3990); assay: LTEA_HepaRG_LIPC: Life Technologies and Expression Analysis (LTEA) Assay for Lipase C (LIPC) using HepaRG (AID 2283514)
Procedure, shortened: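 Differentiated human HepaRG cells in serum-free induction medium were exposed in duplicate for 48 h to eight concentrations (top 100 uM, half-log steps, 0.5% DMSO). LIPC mRNA was quantified by TaqMan qRT-PCR, normalized to ACTB, GAPDH and POLR2A, with bidirectional fitting versus DMSO.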

[2] = read-out: Lipoprotein lipase (LPL), LPL (gene 4023); assay: LTEA_HepaRG_LPL: Life Technologies and Expression Analysis (LTEA) Assay for Lipoprotein lipase (LPL) using HepaRG (AID 2283515)
Procedure, shortened: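 Differentiated human HepaRG cells in serum-free induction medium were exposed in duplicate for 48 h to eight half-log concentrations (top 100 uM) in 0.5% DMSO. LPL mRNA was quantified by TaqMan qRT-PCR, normalized to ACTB, GAPDH and POLR2A.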

[3] = read-out: MicroRNA 122 (MIR122), gene 406906; assay: LTEA_HepaRG_MIR122: Life Technologies and Expression Analysis (LTEA) Assay for MicroRNA 122 (MIR122) using HepaRG (AID 2283516); note: the transcript read is the microRNA miR-122
Procedure, shortened: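 HepaRG, 48 h exposure, 8-pt half-log from 100 uM, 0.5% DMSO; TaqMan qRT-PCR; bidirectional fit vs DMSO.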

[4] = read-out: matrix metalloproteinase-10 (MMP10), MMP10 (gene 4319); assay: LTEA_HepaRG_MMP10: Life Technologies and Expression Analysis (LTEA) Assay for matrix metalloproteinase-10 (MMP10) using HepaRG (AID 2283517)
Procedure, shortened: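 HepaRG, collagen I, ~100,000 cells/well; serum-free induction medium; 48 h exposure, duplicate, 8-pt half-log to 100 uM, 0.5% DMSO. Readout: TaqMan qRT-PCR, normalized to ACTB/GAPDH/POLR2A; bidirectional fit vs DMSO.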

MYC, MYC (gene 4609) = assay: LTEA_HepaRG_MYC: Life Technologies and Expression Analysis (LTEA) Assay for MYC using HepaRG (AID 2283518)
Procedure, shortened: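 HepaRG, ~100,000 cells/well, collagen I; 48 h plating; serum-free induction medium; 48 h dosing, duplicate, 100 uM top, half-log, 0.5% DMSO; total RNA → qRT-PCR MYC; gain/loss fit vs DMSO.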

[5] = read-out: matrix metalloproteinase-3 (MMP3), MMP3 (gene 4314); assay: LTEA_HepaRG_MMP3: Life Technologies and Expression Analysis (LTEA) Assay for matrix metalloproteinase-3 (MMP3) using HepaRG (AID 2283519)
Procedure, shortened: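 Differentiated human HepaRG cells, plated 48 h on collagen I, were exposed in duplicate for 48 h in serum-free induction medium to eight half-log concentrations up to 100 uM in 0.5% DMSO. MMP3 mRNA was quantified by TaqMan qRT-PCR, normalised to ACTB, GAPDH and POLR2A.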

[6] = read-out: Paternally Expressed 10 (PEG10), PEG10 (gene 23089); assay: LTEA_HepaRG_PEG10: Life Technologies and Expression Analysis (LTEA) Assay for Paternally Expressed 10 (PEG10) using HepaRG (AID 2283520)
Procedure, shortened: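 Chemicals tested on HepaRG cells for 48 h, highest concentration 100 uM. PEG10 expression assessed by qRT-PCR relative to DMSO control.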

[7] = read-out: Nuclear factor NF-kappa-B p105 subunit (Homo sapiens) (UniProt P19838); assay: LTEA_HepaRG_NFKB1: Life Technologies and Expression Analysis (LTEA) Assay for Nuclear Factor Kappa B Subunit 1 (NFKB1) using HepaRG (AID 2283521);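 note: TaqMan qRT-PCR transcript normalised to ACTB GAPDH and POLR2A housekeeping genes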
Procedure, shortened: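 Human HepaRG cells receive eight half-log concentrations, highest 100 uM, for 48 h. NFKB1 expression is then quantified by qRT-PCR and analysed for up- or down-regulation relative to 0.5% DMSO vehicle.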

[8] = read-out: Protein phosphatase 2A (PPP2R4), PTPA (gene 5524); assay: LTEA_HepaRG_PPP2R4: Life Technologies and Expression Analysis (LTEA) Assay for Protein phosphatase 2A (PPP2R4) using HepaRG (AID 2283522)
Procedure, shortened: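 Gene-expression endpoint in HepaRG hepatic cells: 48 h treatment across eight half-log concentrations up to 100 uM in 0.5% DMSO. PPP2R4 mRNA by qRT-PCR, normalized to three endogenous control genes.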

[9] = read-out: Phosphatase and tensin (PTEN), PTEN (gene 5728); assay: LTEA_HepaRG_PTEN: Life Technologies and Expression Analysis (LTEA) Assay for Phosphatase and tensin (PTEN) using HepaRG (AID 2283523)
Procedure, shortened: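 Differentiated human HepaRG cells, plated 48 h then switched to serum-free induction medium, were exposed in duplicate for 48 h to eight half-log concentrations up to 100 uM in 0.5% DMSO. PTEN mRNA measured by TaqMan qRT-PCR, normalized to ACTB/GAPDH/POLR2A, bidirectional fit versus DMSO.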

[10] = read-out: solute carrier (SLC22A1), SLC22A1 (gene 6580); assay: LTEA_HepaRG_SLC22A1: Life Technologies and Expression Analysis (LTEA) Assay for solute carrier (SLC22A1) using HepaRG (AID 2283524)
Procedure, shortened: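 Human HepaRG cells were plated 48 h, switched to serum-free induction medium, then exposed in duplicate for 48 h to 8-point half-log series from 100 uM in 0.5% DMSO. SLC22A1 mRNA measured by qRT-PCR, normalized to ACTB/GAPDH/POLR2A, fitted bidirectionally versus DMSO.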

[11] = read-out: Pyruvate Dehydrogenase Kinase 4 (PDK4), PDK4 (gene 5166); assay: LTEA_HepaRG_PDK4: Life Technologies and Expression Analysis (LTEA) Assay for Pyruvate Dehydrogenase Kinase 4 (PDK4) using HepaRG (AID 2283525)
Procedure, shortened: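 Differentiated human HepaRG cells, pre-cultured 48 h, were exposed in duplicate for 48 h in serum-free induction medium to eight half-log concentrations up to 100 uM in 0.5% DMSO. PDK4 mRNA was quantified by qRT-PCR, normalized to ACTB, GAPDH and POLR2A, bidirectional fitting versus DMSO.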

[12] = read-out: NAD(P)H dehydrogenase [quinone] 1 (NQO1), NQO1 (gene 1728); assay: LTEA_HepaRG_NQO1: Life Technologies and Expression Analysis (LTEA) Assay for NAD(P)H dehydrogenase [quinone] 1 (NQO1) using HepaRG (AID 2283526)
Procedure, shortened: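 Human HepaRG hepatic cells received chemicals for 48 h in serum-free induction medium with 0.5% DMSO, up to 100 uM. Expression was assessed by TaqMan qRT-PCR against housekeeping controls and fitted bidirectionally against DMSO.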

[13] = read-out: Nuclear factor erythroid 2-related factor 2 (Homo sapiens) (UniProt Q16236); assay: LTEA_HepaRG_NFE2L2: Life Technologies and Expression Analysis (LTEA) Assay for Nuclear factor erythroid 2-related factor 2 (NFE2L2) Transcription Factor using HepaRG (AID 2283527);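 note: TaqMan qRT-PCR transcript level normalised to ACTB GAPDH and POLR2A housekeeping genes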
Procedure, shortened: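 Differentiated human HepaRG cells in serum-free induction medium were exposed for 48 h to eight concentrations (top 100 uM, half-log dilutions, 0.5% DMSO), in duplicate. NFE2L2 mRNA was quantified by TaqMan qRT-PCR, normalized to ACTB, GAPDH and POLR2A, with bidirectional fitting versus DMSO.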

[14] = read-out: succinate dehydrogenase complex iron sulfur subunit B (SDHB), SDHB (gene 6390); assay: LTEA_HepaRG_SDHB: Life Technologies and Expression Analysis (LTEA) Assay for succinate dehydrogenase complex iron sulfur subunit B (SDHB) using HepaRG (AID 2283528)
Procedure, shortened: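 A human HepaRG culture in serum-free induction medium received test chemicals for 48 h over an eight-point range capped at 100 uM. SDHB expression change was quantified by qRT-PCR.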

[15] = read-out: Signal transducer and activator of transcription 3 (Homo sapiens) (UniProt P40763); assay: LTEA_HepaRG_STAT3: Life Technologies and Expression Analysis (LTEA) Assay for Signal transducer and activator of transcription (STAT3) using HepaRG (AID 2283529)
Procedure, shortened: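 Differentiated human HepaRG cells in serum-free induction medium were exposed in duplicate for 48 h to eight half-log concentrations up to 100 uM in 0.5% DMSO. STAT3 mRNA was quantified by TaqMan qRT-PCR, normalized to ACTB, GAPDH and POLR2A, and fitted bidirectionally against DMSO.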

[16] = read-out: solute carrier (SLCO1B1), SLCO1B1 (gene 10599); assay: LTEA_HepaRG_SLCO1B1: Life Technologies and Expression Analysis (LTEA) Assay for solute carrier (SLCO1B1) using HepaRG (AID 2283530)
Procedure, shortened: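 HepaRG, serum-free induction medium, 48 h dosing, 8-pt half-log from 100 uM, 0.5% DMSO vehicle, duplicates. Readout: SLCO1B1 mRNA, qRT-PCR, ACTB/GAPDH/POLR2A normalization; up or down fit vs DMSO.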

[17] = read-out: sulfotransferase 2A1 (SULT2A1), SULT2A1 (gene 6822); assay: LTEA_HepaRG_SULT2A1: Life Technologies and Expression Analysis (LTEA) Assay for sulfotransferase 2A1 (SULT2A1) using HepaRG (AID 2283531)
Procedure, shortened: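 Transcript levels of SULT2A1, quantified by qRT-PCR and normalized to three housekeeping genes, serve as the readout. Human HepaRG cultures receive test chemicals for 48 h at up to 100 uM in half-log steps, with 0.5% DMSO vehicle.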

Measured: outcome

Chain of Nuclear factor NF-kappa-B p105 subunit (Homo sapiens) (P19838 whole entry, looked up): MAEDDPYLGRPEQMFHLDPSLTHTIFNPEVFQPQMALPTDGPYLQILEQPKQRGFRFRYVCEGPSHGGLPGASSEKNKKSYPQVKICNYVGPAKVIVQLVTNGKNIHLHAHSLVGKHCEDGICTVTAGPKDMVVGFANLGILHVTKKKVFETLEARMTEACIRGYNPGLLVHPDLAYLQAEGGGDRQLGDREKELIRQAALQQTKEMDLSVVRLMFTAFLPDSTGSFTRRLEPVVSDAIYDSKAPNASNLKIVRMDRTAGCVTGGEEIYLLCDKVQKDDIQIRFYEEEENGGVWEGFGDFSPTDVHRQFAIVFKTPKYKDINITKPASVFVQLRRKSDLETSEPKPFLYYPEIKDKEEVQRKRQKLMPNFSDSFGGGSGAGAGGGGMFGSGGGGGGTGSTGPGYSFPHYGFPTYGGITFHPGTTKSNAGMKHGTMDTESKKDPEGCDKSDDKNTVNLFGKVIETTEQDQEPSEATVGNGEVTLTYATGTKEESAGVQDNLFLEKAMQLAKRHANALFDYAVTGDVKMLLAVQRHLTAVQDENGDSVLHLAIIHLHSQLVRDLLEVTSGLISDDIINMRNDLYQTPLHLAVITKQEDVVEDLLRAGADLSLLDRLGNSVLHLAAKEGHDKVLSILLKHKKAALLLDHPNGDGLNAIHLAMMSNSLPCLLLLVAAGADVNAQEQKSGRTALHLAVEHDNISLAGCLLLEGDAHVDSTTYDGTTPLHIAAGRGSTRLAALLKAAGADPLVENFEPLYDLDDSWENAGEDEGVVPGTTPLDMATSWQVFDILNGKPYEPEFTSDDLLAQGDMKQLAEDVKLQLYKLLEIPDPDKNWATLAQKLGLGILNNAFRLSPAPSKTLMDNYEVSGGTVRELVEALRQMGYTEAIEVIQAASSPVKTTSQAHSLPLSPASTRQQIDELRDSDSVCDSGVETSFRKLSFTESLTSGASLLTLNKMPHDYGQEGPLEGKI
Chain of Nuclear factor erythroid 2-related factor 2 (Homo sapiens) (Q16236 whole entry, looked up): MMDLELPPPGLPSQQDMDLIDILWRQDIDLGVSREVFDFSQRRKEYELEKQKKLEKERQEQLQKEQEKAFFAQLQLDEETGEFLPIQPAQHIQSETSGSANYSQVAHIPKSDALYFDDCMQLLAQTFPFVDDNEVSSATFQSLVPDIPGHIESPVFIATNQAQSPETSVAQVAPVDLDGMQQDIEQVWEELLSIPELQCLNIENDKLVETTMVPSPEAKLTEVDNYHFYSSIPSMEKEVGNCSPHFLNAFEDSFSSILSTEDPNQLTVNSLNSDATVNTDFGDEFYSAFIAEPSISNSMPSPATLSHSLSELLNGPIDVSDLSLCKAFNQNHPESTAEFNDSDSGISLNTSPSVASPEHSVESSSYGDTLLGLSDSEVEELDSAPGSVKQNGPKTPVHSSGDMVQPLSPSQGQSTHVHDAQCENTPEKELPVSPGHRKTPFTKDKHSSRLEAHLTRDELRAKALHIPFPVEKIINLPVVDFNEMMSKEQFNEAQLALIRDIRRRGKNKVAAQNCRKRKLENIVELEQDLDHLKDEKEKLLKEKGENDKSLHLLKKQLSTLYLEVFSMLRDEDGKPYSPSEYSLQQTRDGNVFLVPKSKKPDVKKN
Chain of Signal transducer and activator of transcription 3 (Homo sapiens) (P40763 whole entry, looked up): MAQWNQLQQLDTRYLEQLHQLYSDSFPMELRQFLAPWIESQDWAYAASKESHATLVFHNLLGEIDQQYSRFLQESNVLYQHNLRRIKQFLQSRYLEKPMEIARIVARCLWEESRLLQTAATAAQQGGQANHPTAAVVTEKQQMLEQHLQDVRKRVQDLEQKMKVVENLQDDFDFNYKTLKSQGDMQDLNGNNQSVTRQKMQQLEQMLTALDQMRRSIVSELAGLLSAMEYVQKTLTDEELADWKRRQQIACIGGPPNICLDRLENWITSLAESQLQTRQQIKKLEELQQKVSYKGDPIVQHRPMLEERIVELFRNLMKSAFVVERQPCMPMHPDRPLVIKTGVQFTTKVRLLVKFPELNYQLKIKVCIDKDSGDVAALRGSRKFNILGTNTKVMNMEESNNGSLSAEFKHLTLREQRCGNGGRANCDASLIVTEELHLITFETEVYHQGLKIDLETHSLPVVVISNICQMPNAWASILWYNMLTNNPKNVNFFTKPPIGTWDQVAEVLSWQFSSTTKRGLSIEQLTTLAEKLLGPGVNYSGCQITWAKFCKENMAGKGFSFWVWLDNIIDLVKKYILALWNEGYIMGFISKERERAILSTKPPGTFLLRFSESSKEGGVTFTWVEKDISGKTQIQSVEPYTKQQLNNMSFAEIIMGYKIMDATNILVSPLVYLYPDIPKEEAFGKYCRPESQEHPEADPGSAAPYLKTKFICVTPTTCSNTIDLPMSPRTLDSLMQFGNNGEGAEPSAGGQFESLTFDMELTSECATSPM

c1cc[n+]2c(c1)-c1cccc[n+]1CC2
inactive: all assays above
